D2 antagonist – HTS Assay for Allosteric Antagonists of the Human D2 Dopamine Receptor: Primary Screen for Antagonists; D(2) dopamine receptor (Homo sapiens), P14416; inhibition, % at 10 µM; 340,000 compounds, 2% hits; HEK293 TREx D2 cells, calcium flux, dopamine EC80; AID 485344, 2010; in the data active = inhibition above about 30%; inactive = below that, where a call was filed; note: 0% is about no effect
Target sequence (P14416 whole entry, looked up): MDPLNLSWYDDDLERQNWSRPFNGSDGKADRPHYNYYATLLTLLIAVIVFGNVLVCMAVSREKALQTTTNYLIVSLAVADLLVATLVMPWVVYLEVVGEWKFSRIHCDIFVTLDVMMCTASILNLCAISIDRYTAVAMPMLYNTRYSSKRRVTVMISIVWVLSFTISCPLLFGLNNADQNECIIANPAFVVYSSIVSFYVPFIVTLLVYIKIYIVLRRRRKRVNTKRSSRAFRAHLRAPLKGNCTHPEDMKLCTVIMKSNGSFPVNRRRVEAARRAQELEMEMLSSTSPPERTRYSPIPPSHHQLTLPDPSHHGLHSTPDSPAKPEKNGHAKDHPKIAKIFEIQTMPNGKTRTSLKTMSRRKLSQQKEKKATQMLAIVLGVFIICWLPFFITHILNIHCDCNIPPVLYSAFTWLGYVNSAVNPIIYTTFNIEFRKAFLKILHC
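In this primary screen, negative modulation is detected by tracking calcium flux after an EC80 dopamine challenge in inducible HEK293 T-REx D2 cells preexposed to test compound for 180 s.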
D2 PAM-1 – Beta-Arrestin HTS for Positive Allosteric Modulators of the Human D2 Dopamine Receptor: Potentiators; D(2) dopamine receptor (Homo sapiens), P14416; DiscoveRx D2 beta-arrestin cells, luminescence, 90 min; 100% = 57 uM dopamine signal; potentiation, % (test concentration not listed); 360,000 compounds, 0.23% hits; AID 624464, 2012; in the data active = potentiation above about 50%; inconclusive = mostly about 30% to 49%
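D2 cells co-treated with compound plus 50 nM dopamine (EC20) for 90 min at 37 deg C to detect potentiation. Beta-arrestin recruitment was read as enzyme-fragment luminescence after 1 h at ambient temperature. Full response was set by 57 uM dopamine.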
D2 ag-1 – HTS Assay for Allosteric Agonists of the Human D2 Dopamine Receptor: Primary Screen for Agonists | D(2) dopamine receptor (Homo sapiens), P14416 | HEK293 T-REx D2 cells, calcium flux agonist mode | activation, % at 2 µM | 340,000 compounds, 0.53% hits;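 active = activation over 3 SD above normal in the single-dose calcium agonist read, cut at about 30% in these data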; note: 0% is about no effect
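Agonism is scored from calcium flux in a force-coupled, inducible HEK293 cell line expressing D2, read kinetically for 180 s after compound addition against dopamine controls.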
D2 PAM-2 – HTS Assay for Positive Allosteric Modulators of the Human D2 Dopamine Receptor: Primary Screen for Potentiators. HEK293 T-REx D2, calcium flux, EC20 dopamine potentiation. potentiation, % at 10 µM. 340,000 compounds, 0.34% hits. AID 485347, 2010;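 active = potentiation over 3 SD above the plate norm, cut at about 30% in these data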; note: 0% is about no effect
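Primary screen. Calcium kinetics in induced HEK293 T-REx D2 cells: compound pre-addition 180 s, EC20 dopamine, 180 s more.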
D2 ag-2 – Beta-Arrestin HTS for Positive Allosteric Modulators of the Human D2 Dopamine Receptor: Agonists | DiscoveRx PathHunter D2 beta-arrestin, luminescence, 90 min; 100% = 57 uM dopamine signal | D(2) dopamine receptor (Homo sapiens), P14416 | AID 624465, 2012 | 360,000 compounds, 0.084% hits | activation, % (test concentration not listed); in the data active = activation above about 40%; inconclusive = between about 15% and that limit
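Agonist mode: compounds alone added to overnight-plated D2 PathHunter cells for 90 min at 37 C, with 57 uM final dopamine (EC100) defining full response. Beta-arrestin recruitment detected by chemiluminescent reagent, read after 1 h at ambient temperature.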
D3 ag – qHTS of D3 Dopamine Receptor Agonist: D3 Dopamine Receptor B-arrestin Agonist Confirmatory Assay; DiscoveRx D3 beta-arrestin cells, luminescence, 90 min; Potency, µM (top dose mostly 76.9 µM), without a hit: at the highest dose activation, hits mostly activators; AID 720506, 2013; 2,300 compounds, 4% hits; shares compounds with D2 ag-1;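 note: potency is the fitted concentration of half-maximal effect; 100% = dopamine control response; nearly all actives have a fitted effect of over 70% in size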
D2 ag-3 – qHTS of D3 Dopamine Receptor Agonist: D2 Dopamine Receptor B-arrestin Agonist Counterscreen; shares compounds with D2 ag-1; DiscoveRx PathHunter D2 beta-arrestin, luminescence, 90 min; response scale: percent relative to full dopamine signal; Potency, µM (titrated, usually from 76.9 µM), without a hit: top-dose activation, actives largely listed as activators; 2,300 compounds, 5.9% hits; AID 720507, 2013; note: potency is the fitted concentration of half-maximal effect; % of control where 0% means no effect; nearly all actives have a fitted effect of over 70% in size
The depositor's hits bear a star; ? = inconclusive; nt = no result given. The list is not random: actives were taken first. Their share in the collection is about 2.4%. Unless noted, calls come from the whole dose curve; as a rule, active = well fitted activation curve with a large enough effect; inconclusive = small, poorly fitted or top-dose-only effect; inactive = flat fitted curve, though single readings scatter.

SMILES	D2 antagonist	D2 PAM-1	D2 ag-1	D2 PAM-2	D2 ag-2	D3 ag	D2 ag-3
CCOc1ccc(NC(=S)NC(=O)c2c(Br)cnn2C)c([N+](=O)[O-])c1	4.5	-5.5	47.8*	-15.8	-4.9	-5.1%	1.4%
Cc1ccc(NC(=O)CSc2cn(CC(=O)N3CCCC3)c3ccccc23)cc1Cl	nt	nt	nt	0.8	nt	nt	nt
CC(=O)c1c(N2CCCCC2)nc(=S)n(Cc2ccccc2)c1C	-29.5	7.6	-0.8	4.7	-0.3	nt	nt
O=C(CC1NCCc2ccccc21)Nc1ccccc1Cl (stereo not given)	-16.6	-17.3	11.6	-11.4	-0.7	-7.2%	-5.8%
O=C(NC1CCCC1)C(c1ccc(F)cc1)N(C(=O)Cc1cccs1)c1ccc2c(c1)OCCO2 (stereo not given)	4.9	-2.7	0.3	-1.4	0.2	nt	nt
Cc1ccc(-n2c(SCc3nc(-c4ccccc4C)no3)nnc2-c2ccncc2)cc1C	nt	nt	-1.2	-12.4	nt	nt	nt
COCc1c(C(=O)N2CCN(CCOc3ccccc3)CC2)oc2ccccc12	77.5*	9.8	80.3*	-22.2	?	0.316µM*	?
O=C(CC1NCCc2ccccc21)Nc1ccccc1 (stereo not given)	-11.0	-19.9	-0.1	-18.7	1.5	nt	nt
CCOC(=O)c1ccc(N2C(=O)c3[nH]nc(-c4ccc(OCC)cc4)c3C2c2cccs2)cc1 (stereo not given)	nt	nt	-0.2	7.8	nt	nt	nt
Cc1ccn2c(Nc3ccc4c(c3)OCO4)c(-c3ccc(C)o3)nc2c1	nt	nt	-0.1	-4.7	nt	nt	nt
COc1ccc(NCc2nnc3n2CCCCC3)c(OC)c1	nt	nt	nt	0.8	nt	nt	nt
COc1ccc2c(c1)c(=O)c(C(=O)c1ccc(Cl)cc1)cn2CC(=O)Nc1ccc2c(c1)OCCO2	nt	nt	-0.3	-0.2	nt	nt	nt
CCN(CC)C(=O)COC(=O)C1CCN(S(=O)(=O)c2ccc3c(c2)OCCO3)CC1	17.8	-0.2	-0.2	11.5	5.8	2.4%	-3.4%
CC(C)(C)c1ccc(C(=O)NCC(c2cccnc2)N2CCc3ccccc3C2)cc1 (stereo not given)	nt	nt	-1.7	6.1	nt	nt	nt
CC(CCN1CCN(c2ccccc2)CC1)c1ccccc1 (stereo not given)	72.6*	-24.5	30.7*	-26.5	6.0	-3.6%	12.9%
O=C(O)CN1C(=O)NC2(CCOc3ccccc32)C1=O (stereo not given)	-1.4	-9.7	1.3	-3.0	-2.0	nt	nt
Cc1ccc(-c2cnc(NCc3c(F)cccc3Cl)n2C)cc1	nt	nt	nt	-18.2	nt	nt	nt
CC1=C/C(=C\C=C(C#N)C#N)N(C)c2ccccc21	-21.3	-4.4	31.8*	-12.2	-2.6	-26.3%	-7.7%
CC(CCc1ccccc1)NCc1ccncc1 (stereo not given)	63.7*	-0.2	68.0*	-22.6	?	?	?
CC1(NC(=O)c2ccccc2)CCN(CCc2cccs2)C1=O (stereo not given)	nt	-8.3	nt	-5.3	-3.2	nt	nt
COc1ccc(C)cc1NC(=O)C1CCCN(c2ncnc3onc(C)c23)C1 (stereo not given)	nt	nt	-0.5	-11.8	nt	nt	nt
CC1(C(=O)NCc2ccccc2)CCC(=O)N1CCc1c[nH]c2ccccc12 (stereo not given)	nt	-7.4	nt	nt	-3.8	nt	nt
COc1ccc(OC)c(CN2CCN(C(=O)c3cccs3)CC2)c1	71.0*	?	81.9*	-22.7	48.9*	23.0%	?
COc1ccccc1NC(=O)C1=C(C)Nc2nc(SCc3ccccc3C)nn2C1CC(C)C (stereo not given)	nt	nt	nt	3.0	nt	nt	nt
CCc1ccc(N2CC(C(=O)OCC(=O)N(CC)c3c(N)n(Cc4ccccc4)c(=O)[nH]c3=O)CC2=O)cc1 (stereo not given)	nt	0.2	nt	nt	-3.5	nt	nt
SMILES	D2 antagonist	D2 PAM-1	D2 ag-1	D2 PAM-2	D2 ag-2	D3 ag	D2 ag-3
NC(=O)C1(N2CCCCC2)CCN(C(=O)Nc2ccc(F)cc2)CC1	nt	nt	-0.3	3.0	nt	nt	nt
CCOc1ccccc1N1C(=O)CC(N(O)c2ccccc2)C1=O (stereo not given)	-12.8	4.4	0.8	27.0	?	nt	nt
COC(=O)c1ccc(C(=O)OC)c(NC(=O)N2CC3CCCN3c3ccccc32)c1 (stereo not given)	nt	nt	-0.2	12.9	nt	nt	nt
O=C(CSc1nncs1)NNC(=O)c1ccco1	-0.2	-4.3	0.5	-5.5	-4.0	-1.4%	-1.4%
Cc1ccc(F)cc1NC(=O)CN1CCN(c2ccccn2)CC1	50.3*	-9.4	26.6	-7.9	?	18.5%	?
CCC(C(=O)NCc1ccccc1Cl)n1c(=O)c2cccn2c2ccccc21 (stereo not given)	nt	nt	0.7	3.8	nt	nt	nt
CCOC(=O)C1CCCN(C(=S)NC2CCCCC2)C1 (stereo not given)	nt	-1.9	nt	nt	-1.2	nt	nt
O=C(CN1CCN(c2ccccn2)CC1)Nc1cc(F)ccc1F	21.6	2.2	50.5*	-18.3	11.3	15.2%	15.0%
COc1ccc(C(=O)NCN2CCN(c3ccccc3)CC2)cc1OC	23.4	7.5	64.3*	-19.6	9.3	1.1%	22.3%
Cc1cc(C)cc(NC(=O)N2CCC(CN3CCCCCC3)CC2)c1	nt	nt	0.7	0.3	nt	nt	nt
CCOC(=O)c1noc2nc(C)n(CC(=O)Nc3cccc(OC)c3)c(=O)c12	nt	nt	0.4	nt	nt	nt	nt
O=C(C1CC(=O)N(c2ccc(F)cc2)C1)N1CCC(c2nc3ccccc3[nH]2)CC1 (stereo not given)	-12.6	-10.1	-0.1	-20.5	1.4	nt	nt
COc1ccc(CC(=O)NCCc2cnc[nH]2)cc1	4.0	-11.2	0.3	6.8	-4.7	nt	nt

Screens (PubChem)
